Reference: the supplement of paper PMC6089552
In all, about 3,200 compounds went through this assay and about 300 (9.4%) showed activity. The entries come from a sample that favours actives as a whole.

Test system: A673/TR/shEF
Test: cell viability (LOESS-normalised, relative to median of negative controls) (log2 ratio); higher = more viable cells (less compound effect), active = hit call of the paper (over 3 MAD below the median)
Settings: treatment time: 72 h
In short: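 A673/TR/shEF Ewing sarcoma cells were plated at 1,500 per well in 384-well plates and cultured with or without doxycycline, added 24 h before compounds, to induce EWS-FLI1 shRNA knockdown. Library compounds at two or more concentrations, alongside DMSO controls, were applied for three days. Cell viability was measured by CellTiter-Glo luminescence on an Envision reader. Readings were LOESS-corrected per plate, divided by the median of negative controls and log2-transformed, and hits were wells lying at least three median absolute deviations from the median of all screened wells.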

[1] = 0.25 µM, library screen: screen1, EWS-FLI1 expression: high (no doxycycline)
[2] = 0.25 µM, library screen: screen1, EWS-FLI1 expression: low (doxycycline-induced shRNA knockdown)
[3] = 2.5 µM, library screen: screen1, EWS-FLI1 expression: high (no doxycycline)
[4] = 2.5 µM, library screen: screen1, EWS-FLI1 expression: low (doxycycline-induced shRNA knockdown)
[5] = 0.25 µM, library screen: screen2, EWS-FLI1 expression: high (no doxycycline)
[6] = 0.25 µM, library screen: screen2, EWS-FLI1 expression: low (doxycycline-induced shRNA knockdown)
[7] = 2.5 µM, library screen: screen2, EWS-FLI1 expression: high (no doxycycline)
[8] = 2.5 µM, library screen: screen2, EWS-FLI1 expression: low (doxycycline-induced shRNA knockdown)

Measured: cell viability (log2)

COc1ccc(C(=O)C=Cc2ccccc2)cc1
inactive: [1] 0.0817 | [2] 0.0563 | [3] 0.0612 | [4] 0.0356

CC(C)=CC1C(CO)C1(C)C (stereo not drawn)
inactive: [1] 0.105 | [2] 0.00359 | [3] 0.117 | [4] 0.123

CCOC(=O)c1sc(C)c2c(=O)n(C3CCCCC3)cnc12
inactive: [1] 0.0769 | [2] 0.0757 | [3] 0.067 | [4] -0.0142

Cc1ccc(S(=O)(=O)/C=C/C#N)cc1
active: [3] -0.841 | [7] -0.102 | 25 µM, library screen: screen1, EWS-FLI1 expression: high (no doxycycline) -3.58 | 25 µM, library screen: screen1, EWS-FLI1 expression: low (doxycycline-induced shRNA knockdown) -2.12
inactive: 0.025 µM, library screen: screen1, EWS-FLI1 expression: high (no doxycycline) 0.231 | 0.025 µM, library screen: screen1, EWS-FLI1 expression: low (doxycycline-induced shRNA knockdown) -0.0315 | [1] 0.131 | [2] 0.0518 | [5] 0.14 | [6] -0.0223 | [4] -0.123 | [8] 0.0315

CC(C)(C)c1ccc(S(=O)(=O)/C=C/C#N)cc1
active: [7] -0.121
inactive: [5] 0.205 | [6] 0.163 | [8] 0.0273

C[C@@H](Oc1ccccc1)C(=O)N[C@@H]1C(=O)N2[C@@H]1SC(C)(C)[C@@H]2C(=O)O
inactive: [1] 0.0816 | [2] 0.0301 | [3] 0.188 | [4] 0.189

CC1=C[C@@H]2[C@@H](CC1)[C@](C)(O)CC[C@H]2C(C)C
inactive: [1] 0.0888 | [2] 0.0211 | [3] 0.101 | [4] 0.102

C=C1C2CC[C@@]3(C)[C@H](c4ccoc4)OC(=O)C[C@]13O[C@H]1C[C@H](OC(C)=O)C(C)(C)[C@H](CC(=O)OC)[C@@]21C
inactive: [1] 0.122 | [2] 0.0225 | [3] 0.146 | [4] 0.192

Cc1onc(-c2c(Cl)cccc2Cl)c1C(=O)Nc1ccc(Br)cc1F
inactive: [1] 0.112 | [2] 0.103 | [3] 0.116 | [4] 0.0234

O=C(/C=C/c1ccc(O)c(O)c1)O[C@H](Cc1ccc(O)c(O)c1)C(=O)O
inactive: [1] 0.0508 | [2] 0.0752 | [3] 0.0833 | [4] 0.158

O=C(O)/C=C/c1ccc(O)c(O)c1
inactive: [1] 0.082 | [2] -0.0191 | [5] 0.181 | [6] 0.126 | [3] 0.109 | [4] 0.0871 | [7] 0.0522 | [8] 0.0284

O=C(/C=C/c1ccc(O)c(O)c1)OCCc1ccccc1
active: [7] -0.129
inactive: [5] 0.197 | [6] 0.0712 | [8] 0.0968

N[C@@H](CSCSC[C@H](N)C(=O)O)C(=O)O
inactive: [1] 0.0746 | [2] 0.0305 | [3] 0.129 | [4] 0.147

N#Cc1c(-c2ccc(Br)cc2)cc(-c2ccc3c(c2)OCO3)c(C#N)c1N
inactive: [1] 0.0622 | [2] 0.109 | [3] 0.154 | [4] 0.0524

CCCc1occc(=O)c1C=CO
inactive: [1] -0.0143 | [2] 0.0143 | [3] 0.203 | [4] 0.0516

Nc1ccc(S(=O)(=O)Nc2ccnn2-c2ccccc2)cc1
inactive: [1] 0.0545 | [2] -0.0171 | [5] 0.053 | [6] 0.048 | [3] 0.14 | [4] 0.0403
active: [7] -0.179 | [8] -0.12

Nc1ccc(S(=O)(=O)Nc2ncccn2)cc1
inactive: 0.103 µM, library screen: screen3, EWS-FLI1 expression: high (no doxycycline) 0.169 | 0.103 µM, library screen: screen3, EWS-FLI1 expression: low (doxycycline-induced shRNA knockdown) 0.0541 | [1] 0.0966 | [2] 0.142 | 0.308 µM, library screen: screen3, EWS-FLI1 expression: high (no doxycycline) 0.163 | 0.308 µM, library screen: screen3, EWS-FLI1 expression: low (doxycycline-induced shRNA knockdown) 0.0301 | 0.926 µM, library screen: screen3, EWS-FLI1 expression: high (no doxycycline) 0.117 | 0.926 µM, library screen: screen3, EWS-FLI1 expression: low (doxycycline-induced shRNA knockdown) 0.108 | [3] 0.146 | [4] 0.202 | 2.8 µM, library screen: screen3, EWS-FLI1 expression: high (no doxycycline) 0.14 | 2.8 µM, library screen: screen3, EWS-FLI1 expression: low (doxycycline-induced shRNA knockdown) 0.0823 | 8.3 µM, library screen: screen3, EWS-FLI1 expression: high (no doxycycline) 0.0532 | 8.3 µM, library screen: screen3, EWS-FLI1 expression: low (doxycycline-induced shRNA knockdown) 0.0153 | 25 µM, library screen: screen3, EWS-FLI1 expression: high (no doxycycline) 0.0911 | 25 µM, library screen: screen3, EWS-FLI1 expression: low (doxycycline-induced shRNA knockdown) 0.15

Nc1ccc(S(=O)(=O)Nc2ccccn2)cc1
inactive: [1] 0.0477 | [2] 0.097 | [3] 0.18 | [4] 0.163

COC(=O)C[C@H]1C(C)(C)C(=O)[C@@H]2CC3C4=CC(=O)O[C@@H](c5ccoc5)[C@]4(C)CC[C@@H]3[C@@]1(C)C2=O (stereo partly drawn)
inactive: [1] 0.00456 | [2] 0.0839 | [3] 0.0543 | [4] 0.0477

COc1ccc2c(c1)O[C@@H]1c3ccc(OC)cc3OC[C@H]21
inactive: [1] 0.0429 | [2] 0.176 | [3] 0.0512 | [4] 0.136

C[C@H]1O[C@@H](O[C@H]2[C@@H](O)C[C@H](O[C@H]3[C@@H](O)C[C@H](O[C@H]4CC[C@@]5(C)[C@H](CC[C@@H]6[C@@H]5CC[C@]5(C)[C@@H](C7=CC(=O)OC7)CC[C@]65O)C4)O[C@@H]3C)O[C@@H]2C)C[C@H](O)[C@@H]1O
active: [1] -2.45 | [2] -2.04 | [3] -3.94 | [4] -4.23

C[C@]12CC[C@H](O)C[C@H]1C[C@@H]1OC13C2[C@H](O)C(=O)[C@]1(C)[C@@H](C2=CC(=O)OC2)CC[C@]31O (stereo partly drawn)
inactive: [1] 0.026 | [2] -0.0692 | [3] 0.111 | [4] -0.106

C[C@H]1O[C@@H](O[C@H]2[C@@H](O)C[C@H](O[C@H]3[C@@H](O)C[C@H](O[C@H]4CC[C@@]5(C)[C@H](CC[C@@H]6[C@@H]5C[C@@H](O)[C@]5(C)[C@@H](C7=CC(=O)OC7)CC[C@]65O)C4)O[C@@H]3C)O[C@@H]2C)C[C@H](O)[C@@H]1O
inactive: [1] -0.0229 | [2] -0.153
active: [3] -2.32 | [4] -1.91

CC(=O)N[C@@H]1[C@@H](O)[C@H](O)[C@@H](CO)O[C@H]1O
inactive: [1] 0.0385 | [2] 0.0648 | [3] 0.0809 | [4] 0.0429

CC(C)CC1NC(=O)C(Cc2ccccc2)NC(=O)C(CCN)NC(=O)C(NC(=O)C(CCN)NC(=O)C(CCO)NC(=O)C(CCN)NC=O)CCNC(=O)C(CCO)NC(=O)C(CCN)NC(=O)C(CCN)NC1=O.COc1cc(Cc2cnc(N)nc2N)cc(OC)c1OC (stereo not drawn)
inactive: [1] 0.0686 | [2] 0.0873 | [3] 0.182 | [4] 0.054
